Screening data from PubChem.
BCR signal inh: chronic active BCR signaling inhibition. 0.05% of 340,000 active. AID 493014. ABC-DLBCL IkBa-CBG/CBR reporter, luminescence ratio, 4 h. Potency, µM (titrated, usually from 46.1 µM), for the others: top-dose activity change, negative = inhibition, usual class: inhibitors; active = well fitted inhibition curve with a large enough effect in the signal ratio, with a control signal flat, not every such curve was filed as active; inconclusive = small, poorly fitted or top-dose-only effect, or effect the other way, or a change in a side signal; the % refers to the signal ratio;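 also: potency is read from the fitted curve at half-maximal effect; plate controls were basal doxycycline-induced cells for no effect and cells given 10 µM MG132 for full effect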
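TMD8 human ABC-DLBCL cells with doxycycline-inducible IκBα–green luciferase fusion and unfused red luciferase, in 0.5% FBS medium; compounds up to 46 uM, 4 h at 37C. Green/red luminescence ratio, filter-overlap corrected, fitted to concentration-response curves.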
RORgamma inh: inhibitors of mouse ROR gamma transcriptional activity; Drosophila S2 Gal4-RORgamma UAS-luciferase reporter, 20 h; AID 2551; Potency, µM (titrated, usually from 53.6 µM), for the others: at the highest dose activity change, negative = inhibition, most hits filed as inhibitors; 5.4% of 310,000 active; also: potency is read from the fitted curve at half-maximal effect; % is scaled to controls: 0 for no effect and ±100 for the full control effect; nearly all actives have a fitted effect of over 60% in size
Target sequence (P51450 whole entry, looked up, the tested form may be a part): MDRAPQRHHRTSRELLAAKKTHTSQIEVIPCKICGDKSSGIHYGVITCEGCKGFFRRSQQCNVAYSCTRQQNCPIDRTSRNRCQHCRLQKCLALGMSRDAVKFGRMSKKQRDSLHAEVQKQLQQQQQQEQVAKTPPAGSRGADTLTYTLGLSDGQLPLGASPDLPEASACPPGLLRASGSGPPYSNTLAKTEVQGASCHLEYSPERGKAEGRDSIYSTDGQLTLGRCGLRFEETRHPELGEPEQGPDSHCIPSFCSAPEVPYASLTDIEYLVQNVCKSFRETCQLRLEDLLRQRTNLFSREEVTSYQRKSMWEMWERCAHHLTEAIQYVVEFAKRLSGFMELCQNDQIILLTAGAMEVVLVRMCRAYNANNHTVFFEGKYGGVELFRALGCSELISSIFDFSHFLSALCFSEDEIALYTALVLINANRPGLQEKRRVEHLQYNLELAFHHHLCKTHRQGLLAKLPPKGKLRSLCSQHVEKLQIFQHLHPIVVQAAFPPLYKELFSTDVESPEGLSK
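ROR gamma transcriptional activity was tracked as Gal4-UAS luciferase output in stably transfected Drosophila Schneider cells, with compound added 1 hr before 700 uM copper sulfate induction and a 20 hr ambient-temperature incubation.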
VP16 counter: Gal4-VP16 reporter inhibition counter-screen | AID 2546 | 3.5% of 310,000 active | Drosophila S2 Gal4-VP16 UAS-luciferase, luminescence, 20 h | Potency, µM (series often up to 53.6 µM), without a hit: at the highest dose activity, negative = inhibition, hits mostly inhibitors;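 also: Gal4-VP16 expression switched on by copper sulfate through the metallothionein promoter; potency is read from the fitted curve at half-maximal effect; % is scaled to controls: 0 for no effect and ±100 for the full control effect; nearly all actives have a fitted effect of over 50% in size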
Giardia killer: kills Giardia lamblia; 0.15% of 340,000 active; Giardia lamblia trophozoite viability; AID 540267; activity change, % at 7.66 µM, hits read low; in the data active = activity change below about -80%; inconclusive = between about -30% and that limit;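 also: parasites exposed to compound for two days anaerobically before the ATP read; % is scaled to controls: 0 for no effect and ±100 for the full control effect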
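Luminescent ATP signal served as the viability read-out, measured 15-30 min after adding ATP detection reagent to trophozoites that had been incubated with compounds for 48 hrs at 37 deg C anaerobically at 100 cells/well.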
SW480 rereplic: inducers of DNA re-replication in SW480 colon cancer cells. SW480 DNA re-replication, Hoechst DNA content imaging, 48 h. Potency, µM (top dose mostly 46.1 µM), for the others: top-dose re-replication activation, usual class: activators. 1.8% of 340,000 active. AID 624297; also: potency is read from the fitted curve at half-maximal effect; % of control where 0% means no effect; nearly all actives have a fitted effect of over 55% in size
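Hoechst fluorescence of nuclei (405 nm excitation, 500-530 nm emission) measured by plate-scanning imager after 48 hr compound exposure at 37 C; re-replication scored as increased number of nuclei with elevated intensity.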
MCF10A rereplic: induces DNA re-replication in MCF 10a normal breast cells; MCF 10A DNA re-replication, Hoechst nuclear intensity, 48 h; Potency, µM (series often up to 46.1 µM), inactives show at the top dose activity, positive = re-replication, most hits filed as activators; 2.9% of 350,000 active; AID 624296; also: potency is read from the fitted curve at half-maximal effect; % of control where 0% means no effect; nearly all actives have a fitted effect of over 50% in size
The depositor's hits bear a star; [ ] = dose if it differs, or a comment. Only some compounds are listed: those with a hit (about 8.3% of all), similar ones and a draw of the others. Unless noted, calls follow the shape of the dose curve; as a rule, active = well fitted curve in the direction sought with a large enough effect; inconclusive = small, poorly fitted or top-dose-only effect, or another doubt; inactive = no such curve, though single readings can be large; an effect the other way counts as inactive or inconclusive.

`CCCCNc1nc2ccccc2nc1NS(=O)(=O)c1ccc(F)cc1` gave BCR signal inh 2%, RORgamma inh 41%, VP16 counter 8%, Giardia killer 7, SW480 rereplic 0% and MCF10A rereplic inconclusive.
COCCN1C=C(C(=O)OC)C(c2cc(Br)c(OC)c(OC)c2)C(C(=O)OC)=C1 was read as BCR signal inh inconclusive, RORgamma inh -15%, VP16 counter -3%, Giardia killer 3, SW480 rereplic 16% and MCF10A rereplic inconclusive.
`COc1cc2c(cc1NC(=O)COC(=O)CNC(=O)c1ccccc1)oc1ccccc12` gave BCR signal inh inconclusive, RORgamma inh 11µM*, VP16 counter 6.3µM*, Giardia killer -2, SW480 rereplic 0% and MCF10A rereplic -1%.
`CCC(C)c1ccc(NC(=S)Nc2ccc(OC)c(OC)c2)cc1` (centres undefined) gave BCR signal inh 1%, RORgamma inh inconclusive, VP16 counter 3%, Giardia killer 13, SW480 rereplic -2%[9.22 µM] and MCF10A rereplic inconclusive.
For CCn1cc(C(=O)NCCCOC(C)C)c(=O)c2cc(S(=O)(=O)N3CCC(C)CC3)ccc21 the results were BCR signal inh 0%, RORgamma inh 6%, VP16 counter -6%, Giardia killer 17, SW480 rereplic -3% and MCF10A rereplic 8%.
Screening CC1(C)Cc2cccc(C(=O)NC3CCN(Cc4ccccc4)CC3)c2O1 returned BCR signal inh 9%, RORgamma inh 33%, VP16 counter 3%, Giardia killer 0, SW480 rereplic -40% and MCF10A rereplic 0%.
For O=C(c1cc(-c2ccccc2Cl)on1)N1CCCC1 the results were BCR signal inh inconclusive, RORgamma inh 13µM*, VP16 counter inconclusive, Giardia killer -11, SW480 rereplic -26% and MCF10A rereplic -19%.
Screening CC(C)C[C@H](NC(=O)c1nc[nH]c1C(=O)NCc1ccc(CNC(=O)OC(C)(C)C)cc1)C(=O)OC(C)(C)C returned BCR signal inh inconclusive, RORgamma inh 13µM*, VP16 counter inconclusive, Giardia killer 11, SW480 rereplic -17%[9.22 µM] and MCF10A rereplic -4%.
Screening Cn1c(/C(C#N)=C(\O)c2cccc(F)c2)nc2ccccc21 returned BCR signal inh 1%, RORgamma inh 7.1µM*, VP16 counter 7.1µM*, Giardia killer 8, SW480 rereplic 114% and MCF10A rereplic 20%.
Screening CCCn1c(=S)[nH]c2ccccc2c1=O returned BCR signal inh inconclusive, RORgamma inh 2.8µM*, VP16 counter 7.9µM*, Giardia killer -5, SW480 rereplic 4% and MCF10A rereplic 9%.
`CCNC(=S)N/N=C(\C)c1cc2ccccc2o1` gave BCR signal inh -11%, RORgamma inh 3.5µM*, VP16 counter 7.9µM*, Giardia killer 10, SW480 rereplic -2% and MCF10A rereplic -4%.
For CCC(C)c1ccc(C2C3=C(Nc4nc(N)[nH]c(=O)c42)c2ccccc2C3=O)cc1 (centres undefined) the results were BCR signal inh 4%, RORgamma inh 13µM*, VP16 counter inconclusive, Giardia killer -21, SW480 rereplic inconclusive and MCF10A rereplic inconclusive.
Screening CC(CCc1ccccc1)NC(=O)COC(=O)c1cc(NS(=O)(=O)c2ccc(Cl)c([N+](=O)[O-])c2)ccc1O (centres undefined) returned BCR signal inh inconclusive, RORgamma inh inconclusive, VP16 counter inconclusive, Giardia killer -14, SW480 rereplic 11% and MCF10A rereplic 6.5µM*.
Screening CC(C)N1C(=S)N(Cc2ccco2)C(=O)C1CC(=O)Nc1ccccc1 (centres undefined) returned BCR signal inh inconclusive, RORgamma inh 18µM*, VP16 counter -8%, Giardia killer 4, SW480 rereplic 16% and MCF10A rereplic -4%.
Screening COc1ccccc1C(C)NC(=O)CN(C)CC(=O)Nc1c(C)cccc1C (centres undefined) returned BCR signal inh 2%, Giardia killer -8, SW480 rereplic 1% and MCF10A rereplic -2%.
For Cc1ccnc(SCc2cc(=O)c(OC(=O)c3ccc(Cl)c([N+](=O)[O-])c3)co2)n1 the results were BCR signal inh 3%, RORgamma inh 10µM*, VP16 counter 11µM*, Giardia killer 7, SW480 rereplic -2% and MCF10A rereplic 2%.
For CCOc1cc(CNCCSc2nnnn2C)cc(Br)c1OCc1ccccc1 the results were BCR signal inh 15%, RORgamma inh -23%, VP16 counter -20%, Giardia killer 5, SW480 rereplic inconclusive and MCF10A rereplic 15µM*.
For CC1CC(C)CN(Cc2nc(N)nc(Nc3ccccc3)n2)C1 (centres undefined) the results were BCR signal inh -1%, RORgamma inh -40%, VP16 counter 3%, Giardia killer 3, SW480 rereplic -2% and MCF10A rereplic inconclusive.
For Cc1cc(C)cc(NC(=S)N2CCC(N(C)CC3CCCO3)CC2)c1 (centres undefined) the results were BCR signal inh -6%, RORgamma inh 0%, VP16 counter -1%, Giardia killer -4, SW480 rereplic 3% and MCF10A rereplic 4%.
S=C(NCCc1c[nH]c2ccccc12)NC1CCCCC1 was read as BCR signal inh inconclusive, RORgamma inh 14µM*, VP16 counter -26%, Giardia killer 0, SW480 rereplic -10% and MCF10A rereplic -4%.
O=C(O)/C=C/c1ccc(S(=O)(=O)Nc2ccc(OCc3ccccc3)cc2)cc1 was read as BCR signal inh -4%, RORgamma inh 0%, VP16 counter -12%, Giardia killer -12, SW480 rereplic -13% and MCF10A rereplic -4%.
For COC(=O)CN1C(=S)N(Cc2ccccc2)C(=O)C1CC(=O)Nc1ccc(Br)cc1 (centres undefined) the results were BCR signal inh inconclusive, RORgamma inh inconclusive, VP16 counter 1%, Giardia killer -6, SW480 rereplic inconclusive and MCF10A rereplic 18µM*.
For CC(C)c1ccc(C2(C)NC(=O)N(C(C)C(=O)Nc3ccc(N4CCOCC4)cc3)C2=O)cc1 (centres undefined) the results were BCR signal inh inconclusive, Giardia killer 14, SW480 rereplic 6.5µM* and MCF10A rereplic inconclusive.
`Cc1[nH]n(S(=O)(=O)Cc2ccccc2)c(=O)c1N=Nc1ccccc1Cl` gave BCR signal inh inconclusive, RORgamma inh -2%, VP16 counter -7%, Giardia killer -89*, SW480 rereplic -4% and MCF10A rereplic 2%.
Screening Cc1cc(C)c(S(=O)(=O)/N=C2/C=C(SCC(=O)O)C(=O)c3ccccc32)cc1C returned BCR signal inh inconclusive, RORgamma inh -18%, VP16 counter inconclusive, Giardia killer -10, SW480 rereplic 78% and MCF10A rereplic inconclusive.
For CCc1ccc(/C=C/C(=O)c2c(C)cc(C)[nH]c2=O)cc1 the results were BCR signal inh inconclusive, RORgamma inh inconclusive, VP16 counter inconclusive, Giardia killer -24, SW480 rereplic inconclusive and MCF10A rereplic 18µM*.
`O=C(COC(=O)c1c2c(nc3ccccc13)/C(=C\c1cccs1)CCC2)Nc1ccccc1` gave BCR signal inh -8%, RORgamma inh inconclusive, VP16 counter inconclusive, Giardia killer -16, SW480 rereplic 13µM* and MCF10A rereplic inconclusive.
